Data as given in PubChem BioAssay (NCATS).
Records with an inconclusive call do not appear. Unmarked numbers belong to inactive results. Activity calls are given as the source filed them. Calls come from the whole dose curve; as a rule, active = well fitted cell-killing curve with a large enough effect; inconclusive = small, poorly fitted or top-dose-only effect; inactive = no such curve, though single readings can be large or run the other way.

Assay: qHTS of pediatric cancer cell lines to identify multiple opportunities for drug repurposing: Primary screen for A673 cells (AID 1347092); note: nearly all actives have a fitted effect of over 45% in size
Conditions: A673 Ewing sarcoma viability, CellTiter-Glo ATP luminescence, 48 h; series mostly up to 46 µM; activity change, negative = cytotoxic: at the top concentration
From the text: Drug repurposing or repositioning has been offered as a strategy for drug development in oncology programs. This approach has special potential for childhood cancers and other rare or orphan diseases, where the expected return on new drug development has been a disincentive to pharmaceuticals. […] In this project we exploit the poly-pharmacology of drugs to discover new indications via phenotypic screening of a panel of 19 well-characterized cell lines derived from solid tumors seen in children and adolescents. The goal is to identify approved drugs with previously unrecognized anticancer properties that has the potential to reveal new mechanisms and biological processes involved in carcinogenesis or drug resistance. We employed a titration-based paradigm (quantitative high-throughput screening or qHTS), where all compounds were tested at multiple concentrations for their effect on cell viability. Concentration-response curves (CRCs) were derived directly from the primary screen, and both potency and efficacy values were used to identify compounds with robust bioactivity profiles. We screened the NIH Chemical Genomics Center (NCGC) Pharmaceutical Collection (NPC) and Mechanism Interrogation Plate (MIPE) small molecule collections of approved and investigational compounds against these cell lines; and measured metabolically active cells after 48 hours of compound treatment as a proxy for cell viability. […] Assay Submitter: Nathalia J. Martinez, National Center for Advancing Translational Sciences, National Institutes of Health, Rockville, MD, USA; email: natalia.martinez@nih.gov. Shen, M et al. Quantitative high-throughput phenotypic screening of pediatric cancer cell lines identifies multiple opportunities for drug repurposing. Oncotarget 2017 Dec 19;9(4):4758-4772. PMID 29435139.
The cells were obtained from University of North Carolina (UNC), Pediatric Preclinical Testing Program (PPT), and Coriell Institute (CI). qHTS cell viability assay: Cells were assayed in growth media at a density of 500-1,000 cells/well. Five microliters of cells were dispensed into 1,536-well, white, solid-bottom, TC-treated plates (Greiner Bio One) using a multidrop dispenser and incubated at 37 degrees C, 5% CO2, under a humidified atmosphere for 5 hours. Twenty-three nanoliters of compounds and controls (neutral control DMSO or positive control bortezomib at final concentration of 2.3 uM) were subsequently transferred by Kalypsys pintool. For primary screens, the MIPE collection was tested at 11-point dilutions (final concentrations range from 0.78 nM to 46 µM) and the NPC collection at 8-point dilutions (final concentrations range from 0.59 nM to 46 µM). Compounds tested in follow-up screens were assayed at 11-point dilutions. Cells were incubated for 48 hours, followed by addition of 3 uL of CellTiter-Glo (Promega). After a 15min incubation at room temperature, samples were analyzed for luminescence intensity using a ViewLux High-throughput CCD imager equipped with clear filters.
% is set by controls: 0 for no effect and ±100 for the full control effect; potency is the fitted concentration of half-maximal effect.

SMILES | Potency | activity change, negative = cytotoxic
COc1cc([C@@H]2c3cc4c(cc3[C@@H](O[C@@H]3O[C@@H]5CO[C@@H](C)O[C@@H]5[C@H](O)[C@@H]3O)[C@H]3COC(=O)[C@H]23)OCO4)cc(OC)c1O | 1.48 µM (active) | 
CC[C@H]1OC(=O)[C@H](C)[C@@H](O[C@H]2C[C@@](C)(OC)[C@@H](O)[C@H](C)O2)[C@H](C)[C@@H](O[C@@H]2O[C@H](C)C[C@H](N(C)C)[C@H]2O)[C@](C)(O)C[C@H](C)C(=NOCOCCOC)[C@H](C)[C@@H](O)[C@]1(C)O |  | -26.4%
Fc1ccc(CNc2ncnc3ccc(F)cc23)cc1 | 9.35 µM (active) | 
CN(C)CC[C@H](CSc1ccccc1)Nc1ccc(S(=O)(=O)NC(=O)c2ccc(N3CCN(Cc4ccccc4-c4ccc(Cl)cc4)CC3)cc2)cc1[N+](=O)[O-] | 3.72 µM (active) | 
Cc1ccccc1-n1c(Cn2nc(-c3cccc(O)c3)c3c(N)ncnc32)nc2cccc(C)c2c1=O | 0.0047 µM (active) | 
CN1CCN2c3ncccc3Cc3ccccc3C2C1 (stereo not given) |  | 0.318%
CNC(=O)c1ccc2c(C(=Nc3cccc(CN(C)C)c3)c3ccccc3)c(O)[nH]c2c1 | 11.8 µM (active) | 
Cc1ccc(C(=O)N(CCCN)[C@@H](c2nc3cc(Cl)ccc3c(=O)n2Cc2ccccc2)C(C)C)cc1 | 0.001 µM (active) | 
COC(=O)Nc1ccc(-c2nc(N3CCOCC3)c3cnn(C4CCN(C(=O)OC)CC4)c3n2)cc1 | 0.59 µM (active) | 
COc1ccc(-c2cc(=O)c3c(O)cc(O[C@@H]4O[C@H](CO[C@@H]5O[C@@H](C)[C@H](O)[C@@H](O)[C@@H]5O)[C@@H](O)[C@H](O)[C@@H]4O)cc3o2)cc1O | 14.8 µM (active) | 
O=C(C=Cc1ccc(O)cc1)c1ccc(O)cc1O | 18.7 µM (active) | 
COc1c(C)cnc(Cn2cnc3c(Cl)nc(N)nc32)c1C | 0.235 µM (active) | 
COc1ccc(-c2ccc3ncc4c(c3c2)n(-c2ccc(N3CCNCC3)c(C(F)(F)F)c2)c(=O)n4C)cn1 | 0.372 µM (active) | 
CN(C)CCOc1cc(-c2cn[nH]c2)ccc1NC(=O)C1COc2ccccc2O1 (stereo not given) | 18.7 µM (active) | 
Cc1cccc(-c2[nH]c(C(C)(C)C)nc2-c2ccc3c(c2)OCO3)n1 | 4.69 µM (active) | 
C=C1c2cccc(O)c2C(O)=C2C(=O)[C@@]3(O)C(O)=C(C(N)=O)C(=O)[C@@H](N(C)C)[C@@H]3[C@@H](O)[C@H]12 | 23.5 µM (active) | 
Cc1[nH]c(C=C2C(=O)Nc3ccc(S(=O)(=O)N(C)c4cccc(Cl)c4)cc32)c(C)c1C(=O)N1CCN(C)CC1 | 23.5 µM (active) | 
CO[C@H]1C=CO[C@@]2(C)Oc3c(C)c(O)c4c(O)c(c(C=NN5CCN(C)CC5)c(O)c4c3C2=O)NC(=O)C(C)=CC=C[C@H](C)[C@H](O)[C@@H](C)[C@@H](O)[C@@H](C)[C@H](OC(C)=O)[C@H]1C |  | 0.264% [at 9.22 µM]
CN1N=C(N)c2cn([C@@H]3O[C@H](COP(=O)(O)O)[C@@H](O)[C@@H]3O)c3ncnc1c23 | 3.72 µM (active) | 
COc1cc(Cl)cn2c(-c3cccc(NC4CNC4)n3)cnc12 | 4.69 µM (active) | 

SMILES | Potency | activity change, negative = cytotoxic
CCOC(=O)N1CCN([N+]([O-])=NOc2cc(ON=[N+]([O-])N3CCN(C(=O)OCC)CC3)c([N+](=O)[O-])cc2[N+](=O)[O-])CC1 |  | -25.3%
Cc1ccc(NC(=O)c2cccc(N(C)C)c2)cc1NC(=O)c1ccc(O)cc1 | 0.148 µM (active) | 
CCNC(=O)c1noc(-c2cc(C(C)C)c(O)cc2O)c1-c1ccc(CN2CCOCC2)cc1 | 0.148 µM (active) | 
CCN1CCC(n2cc(CNc3cc(Cl)c4ncc(C#N)c(Nc5ccc(F)c(Cl)c5)c4c3)nn2)CC1 | 14.8 µM (active) | 
CCC(=C(CC)c1ccc(O)cc1)c1ccc(O)cc1 | 18.7 µM (active) | 
C=CC(=O)Nc1cccc(Sc2nc(Nc3ccc(N4CCN(C)CC4)cc3)ncc2Cl)c1 | 1.48 µM (active) | 
COc1cc(F)c(C(C)C)cc1-c1ccc(C(F)(F)F)cc1CN1C(=O)O[C@H](c2cc(C(F)(F)F)cc(C(F)(F)F)c2)[C@@H]1C |  | -5.88%
N#Cc1ccc(Oc2ccc3c(c2)COB3O)cc1 |  | -23.6%
COc1ccc2cc1Oc1ccc(cc1)C[C@H]1c3cc(c(OC)cc3CCN1C)Oc1c(OC)c(OC)cc3c1[C@H](C2)N(C)CC3 | 23.5 µM (active) | 
C[C@@H]1O[C@@H](O[C@H]2CC[C@@]3(C)[C@H](CC[C@@H]4[C@H]3C[C@@H](O)[C@]3(C)[C@@H](C5=CC(=O)OC5)CC[C@]43O)C2)C[C@H](O)[C@@H]1O[C@H]1C[C@H](O)[C@H](O[C@H]2C[C@H](O)[C@@H](O)[C@@H](C)O2)[C@H](C)O1 (stereo in doubt) | 0.171 µM (active) | 
CN[C@@H]1CN(c2ccc3c(=O)c(C(=O)O)cn(-c4nccs4)c3n2)C[C@@H]1OC | 8.12 µM (active) | 
Cc1cnc(Nc2cccc(CN3CCOCC3)c2)nc1Nc1cccc(S(=O)(=O)NC(C)(C)C)c1 | 5.9 µM (active) | 
CC(C)N(CCCNC(=O)Nc1ccc(C(C)(C)C)cc1)C[C@H]1O[C@@H](n2cc(Br)c3c(N)ncnc32)[C@H](O)[C@H]1O | 18.7 µM (active) | 
O=C(Nc1ncc(SCCN2CCCC2)s1)[C@]1(c2ccc(S(=O)(=O)C3CC3)cc2)C[C@@H]1C1CCCCC1 | 18.7 µM (active) | 
CCCCOCCOc1nc(-c2ccc(C(=O)O)c(F)c2)sc1C |  | -9.34%
CNc1nc(Nc2ccc(C(=O)N3CCOCC3)cc2OC)ncc1Cl |  | -24.6%
COc1ccc(CCC(=O)Nc2nc3ccc(Cl)cc3s2)cc1OC | 18.7 µM (active) | 
O=C(O)C1=CC(O)C(O)[C@H](O)C1 (stereo not given in full) |  | 6.63%
O=C1C(CCC(O)c2ccc(F)cc2)C(c2ccc(O)cc2)N1c1ccc(F)cc1 (stereo not given) |  | -2.74%
COc1nc(C)cnc1NS(=O)(=O)c1cccnc1-c1ccc(-c2nnco2)cc1 |  | -15.9%
